INHIBITION data for 28 molecules are collected here from ChEMBL document CHEMBL4513216, “Probing the Open Global Health Chemical Diversity Library for Multistage-Active Starting Points for Next-Generation Antimalarials” (ACS Infect Dis, 2020).

About 8,600 (12%) of roughly 69,000 compounds showed an effect of 50% or more. This excerpt belongs to a sample that is enriched for strong results.

The assay relates to Plasmodium berghei. Nature of the assay: Screen against P. berghei liver stage (PbLuc), transformed with Luciferase, at 10uM. The class given is functional, HepG2. Particulars: tested at 10 uM.
On to `Cc1ncc2c(n1)C1(CCN(C(=O)C3CC3)CC1)OCC2`, for which the INHIBITION is recorded as 7.15%.

Take `Cc1cc(C(=O)N2CC[C@](C)(O)[C@H](C)C2)c(C)n1C`: the INHIBITION was found to be -12.2%.

Consider `O=C(NCc1cncc2c1CCN(C1CCOC1)C2)c1ccco1` (stereo not drawn), for which the INHIBITION is on record as 0.71%. With `Cc1nc(COCc2cnc3n2CCN(C(=O)C2CC2)C3C)cs1` (stereo not drawn) the figure was 33%; with `Cc1ccc(CCC(=O)N2CCn3c(nnc3C(C)C)C2)cc1Cl`, 8.41%; with `Cc1ccc(C(=O)N2CCC3(CC2)COC(COc2ccccn2)C3)o1` (stereo not drawn), -9.1%. As for `CN(C)CCN(C)C(=O)c1cn(CC2CCCCC2)nn1`, the INHIBITION turned out to be -9.54%. With `CC(C)c1nccn1-c1cncc(C2CCCN(C3CCCCC3)C2)n1` (stereo not drawn) the figure was 44.1%; with `CCc1nccn1-c1cccc(C2CCCN2)n1` (stereo not drawn), 31.3%; with `CC(NC(=O)NCc1cc(Br)cs1)c1ccccn1` (stereo not drawn), 82.6%.

In the case of `COc1c(CNCc2ccc(C(=O)NC3CC3)cc2)c(C)nn1C`, the INHIBITION stood at 13.5%.

As for `NCC1CCC(c2c(C(N)=O)sc3ccccc23)CC1` (stereo not drawn), the INHIBITION was 14.6%.

On to `CCOC(=O)[C@@H]1CN2CCNC[C@@H]2[C@H]1c1ccccc1`, for which the INHIBITION is 46.4%. Regarding `COc1cc(C(F)(F)F)sc1C(=O)O`, the INHIBITION is reported as 20.8%. Consider `Cc1ccc(CN(C)C(=O)CN2CCCC(Cn3cncn3)C2)cc1` (stereo not drawn), for which the INHIBITION is recorded as 51.1%. Regarding `Cc1cc(-c2cnn(CCNC(=O)c3cnn(C)c3)c2C2CC2)on1`, the INHIBITION is recorded as 10%. With `CCOc1cc(CN(C)CC(C)(C)O)ccc1OC(F)F`, the INHIBITION stood at -2.13%. Then `CC(c1cc(F)ccc1F)N(C)C(=O)NCc1ccnc(N(C)C)c1` (stereo not drawn), with 21.6%.

Take `NCc1cnn(-c2ccccc2C(=O)NCCc2ccccn2)c1`: the INHIBITION was 24.4%. With `Fc1ccc(C2(CNCCc3cccs3)CCOC2)cc1` (stereo not drawn) the figure was 63.1%; with `NC(=O)CSc1ccccc1NC(=O)CC1C=CCC1` (stereo not drawn), -54.9%.

For the molecule `Cn1ccnc1CN1CCC(c2nc3ccccc3n2C)CC1`, the INHIBITION is 39.3%. Then `Cn1cccc1C(=O)N1CCn2cc(CN3CCCC3)nc2C1`, with 52%; and `Cc1c[nH]c(CN2CCOC(c3ccc(F)cc3)C2)c(C)c1=O` (stereo not drawn), with -3.96%; and `CS(=O)(=O)N1CCC(Nc2ccc(C#N)c(C(F)(F)F)c2)CC1`, with -11.7%. With `COCCN1C[C@@H]2[C@@H](OC)CCN(S(=O)(=O)c3cccnc3)[C@@H]2C1` the figure was 31.1%.

As to `Cc1nc2cc(C3CCOCC3)nn2c(NCC2COCCO2)c1C` (stereo not drawn), the INHIBITION stood at 32.75%. As to `COc1c(C2CCCN2CC(=O)N2CCCCC2)c(C)nn1C` (stereo not drawn), the INHIBITION is on record as 8.12%.
